tested on: VDR:RXRa (NR concentration 270 nM, RXRa partner concentration 90 nM); assay: PBM binding z-score (relative to random genomic background probes); higher = stronger binding; sequences stand for … in GC…GCGATTGACAGCGTAGAATGAAGG
Procedure: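 Protein-binding microarray (Agilent 4x180K custom design, double-stranded 60-nt probes: 5' GC cap, 34-nt variable region, 24-nt constant primer region; full probe sequence given). Purified or IVT nuclear receptor:RXRα heterodimers (3:1 NR:RXRα, mostly 270:90 nM) or homodimers were incubated for 1 h in PBS with 2% milk and no ligand, then detected with Alexa488 antibodies. Fluorescence from o1-orientation probes (~5 replicates averaged) was converted to z-scores against 500 random hg19 background probes. Variable regions are seed direct-repeat (DR0–DR5) sites, all their single-nucleotide variants and half-site ablations.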

Sequence | PBM binding z-score
CCTACTGGGACAAAGGTCATTGATTCCAATGCTC | 4.67
CCTACTGGGCCACGAAAGGTCAATGATTCAGTGA | 3.4
ATCTCTAGGTAAGACTCAGTTCAGCGAAGAACGC | 0.97
ATCGAGAGGTCGAAGGTGAGTATACCCACCCGAA | 2.42
TGACTGAGGTTATAAGATCAGGGAACGTTGCAAA | 0.798
TCATATAGGTAAATGCTTGGTGAAAGTCCGATCT | 0.808
TCTTGTAGATCCGCAGGTTAAGAAAGCTGGCCAA | 0.237
CCTCGGAGGCCAACAGGAGGTCAGAGCTGCCAGA | 2.07
CAAACTAGGTCACGAAGGGTCAAAGTCGAATGAC | 6.99
CCTTACGGGTCAAGTTTATAGCACGGGTGGTACG | 3.9
TCTAGTTGGTCAAAGGTCACAGACTCGAAATGCG | 5.45
ATCTCTAGGTAAACATAGTTCAGTGAATGCAAAT | 1.34
CGAACTAGGTCAGAACCGGACAGTGAAGGATGAT | 0.264
TATACAGGGTCAAAGGCCAGATTACGAATGTCGA | 4.85
AGAACGAGGGCACGCTGAGTTGTTAGCAGAGTAG | 1.6
CCTACTGGGCGATCAGGTCATTGATATCAACGTT | 1.67
TCTAGCAGTCCAGAGGGTCACTCAAGAGGTACGG | 1.69
CTCGAAAGGCCGGTTGAGGTGAGTATACGGATAA | -0.304
CCTTACGGGTCACTGACAGGTTATCGCATTTGGA | 3.85
CCTCGGAGGACAGAAGGTCAGAGCTGTCCGCTTT | 1.02

Sequence | PBM binding z-score
GCAAGTTGGTCAGTAAAAGGTCACACACCGGTCG | 4.11
GGAACGAGGGCTAGTTGATAGCAGAGTTTGATGG | -0.607
GCTCGGAGGACACGGTCAGAGCTTTGTCCGTAGA | -0.792
TAGCCTAGGTCATTCTGGGGCCAGTATAGAAAGC | 2.88
CCTTACGGGTCACTAACAGGTTATAGCATTTGGA | 3.28
AGAATGAGGTTAAGATCAGGGTAACAGAATACAT | 2
AGAATGAGGTTATACGTAGATAAGGGAAGAAAGT | 1.47
GTACCAAGGTTAATAGGTCGTTGATGAGTAGGCG | 2.23
TCTCGGAGGAGACGAAGGTCAGAGCTTTCCAGAG | 0.483
CGTCAAAGTTCAACTAAGATAACGTAAAGCACGC | 4.2
CCTACTGGGCCATTCAGAGATCATTGATCATATG | -0.415
CCTAGCAGGCCAGGGTCACTAAAGCATTTCGCTT | 2.08
CCTACTGGGCCATTCAGTGGTCATTGATCATATG | -0.487
TCTAGTTGGTCACGGAGGTCAAACACGACGGGTA | 6.21
CGGACTAGGTCAGAACAGGACAGTGAAGGATGAT | 0.538
TGTGCTAGGTCAACGATGGTCAGCTAATCTGCTA | 1.65
CCTACTGGGCCACGAAAGGTCATTGAGTCAGTGA | 4.67
CGGACTGGGGCAGAAAGGTTACCATACCATCCGG | 1.33
GATACAGGGTCAGCTAGAGGCCAGAGCATGGAAA | 3.04
CCTACTGGGGCAAGGTCATTGATCAGTCAAAGCA | 3.59
